# Bioassay records (PubChem BioAssay)
# CYP2C19 act = increases human CYP2C19 enzyme activity | P33261 | recombinant CYP2C19, luciferin-H EGE luminescence; hits give high values; 0 = fully inhibited enzyme, 1 = untreated enzyme | activation factor at 5 µM | 96,000 tested, under 10 active | AID 1025;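 active = activation factor of at least 2 at 5 µM in the primary screen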;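 note: 0 = wells with 2.5 mM tranylcypromine and 1 = vehicle-only wells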
# CYP2C9 act = activators of human CYP2C9. 96,000 compounds, 1.4% hits. activation factor at 5 µM. recombinant CYP2C9, luciferin-H conversion, luminescence; hits give high values; factor 1 = untreated enzyme, 0 = blocked;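 active = activation factor of 2 or more for CYP2C9 at a 5 µM dose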;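 note: 0 = sulfaphenazole-blocked wells and 1 = vehicle-only wells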
# Target sequence (P11712 whole entry, looked up): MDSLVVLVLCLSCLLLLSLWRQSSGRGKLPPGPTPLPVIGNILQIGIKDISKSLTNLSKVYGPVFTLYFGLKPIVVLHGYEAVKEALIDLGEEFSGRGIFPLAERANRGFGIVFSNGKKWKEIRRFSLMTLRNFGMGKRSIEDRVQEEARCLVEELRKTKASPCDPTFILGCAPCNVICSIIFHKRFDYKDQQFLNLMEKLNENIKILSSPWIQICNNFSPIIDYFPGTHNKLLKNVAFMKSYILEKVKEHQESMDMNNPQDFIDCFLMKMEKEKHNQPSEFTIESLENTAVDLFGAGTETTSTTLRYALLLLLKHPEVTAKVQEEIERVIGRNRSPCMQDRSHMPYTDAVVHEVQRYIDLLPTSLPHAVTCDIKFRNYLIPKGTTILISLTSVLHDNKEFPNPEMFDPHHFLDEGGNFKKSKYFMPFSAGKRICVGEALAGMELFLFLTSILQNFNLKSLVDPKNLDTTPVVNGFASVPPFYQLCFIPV
# CYP2C19 inhib = blocks human cytochrome P450 2C19; P33261; 96,000 compounds, 21% hits; inhibition, % at 5 µM; CYP2C19 Supersomes, luciferin-H EGE luminescence, 30 min;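 active = CYP2C19 inhibition above a set limit at 5 µM in the primary screen, cut at about 50% in these data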;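 note: plate controls were negative control wells for no effect and 2.5 mM tranylcypromine positive control for full effect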
# CYP2C9 inhib = blocks human cytochrome P450 2C9. CYP2C9 Supersomes, luciferin-H conversion, luminescence. inhibition, % at 5 µM. 96,000 compounds, 20% hits. AID 777;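 active = blocking of liver enzyme CYP2C9 beyond about 50% at 5 µM, limit read from the data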
# * marks the source's active call; other numbers are inactive results. Rows were chosen to be rich in hits. Some 31% of all compounds tested hit in one or more screens of this group.
SMILES,CYP2C19 act,CYP2C9 act,CYP2C19 inhib,CYP2C9 inhib
CN(C)c1cccc(NC(=O)Cc2ccc(F)cc2)c1,0,0.4,98*,62*
S=C(NCc1ccco1)N1CCN(Cc2ccco2)CC1,0.9,1.1,9,-7
COc1nc(-c2ccccc2)cc(-c2ccc(OC)c(OC)c2)n1,0.2,0.2,76*,80*
COc1ccc(N2CCN(c3cc(=O)n(Cc4ccc(F)cc4)c(=O)[nH]3)CC2)cc1,1.1,1.1,-12,-14
Cc1nn(CC(N)=O)c(=O)c2ccccc12,1.1,1.1,-10,-8
COc1cc(OC)c(NC(=O)CCc2nc(-c3ccc(C)cc3)no2)cc1Cl,0.5,0.2,48,78*
CCOC(=O)c1nc2nc(C)c(Cl)c(=O)n2[nH]1,1.1,1,-11,5
O=C(Cn1nnc(-c2ccccc2NC(=O)C2CC2)n1)NC1CCCCC1,0.5,0.7,47,32
COc1cccc(Nc2nc(-c3sc(N)nc3C)cs2)c1,0.4,0.3,59*,74*
CCOc1ccc(-c2cc(NC(=O)Cn3ncc4c3-c3ccccc3OC4)on2)cc1OCC,0.3,1.1,65*,-14
CCOC(=O)c1ccc(NC(=O)CCC2COc3ccccc3O2)cc1 (stereo not given),0.9,0.3,12,69*
Cn1c(=O)oc2cc(S(=O)(=O)N3CCC4(CC3)OCCO4)ccc21,0.2,1,75*,-2
COCCOC(=O)c1c(C)oc2ccc(OC(=O)c3cccs3)cc12,0.3,0,71*,98*
NC(=O)c1ccccc1NS(=O)(=O)c1ccccc1,0.7,2.3*,25,-133
FCCCOc1ccc(-c2nccc(-c3ccc(Br)cc3)n2)cc1,0.7,0.6,28,43
O=C(c1cc2ccccc2o1)N1CCN(c2ccccc2Cl)CC1,0.6,0.6,44,44
CC1(C)CC(=O)C2=C(C1)N(c1ccccc1)C(N)=C(C#N)C2c1cccnc1 (stereo not given),0.8,0.5,24,50*
CCn1c(CSc2nnc(-c3ccc4c(c3)OCO4)o2)nc2cc(S(=O)(=O)N(C)C)ccc21,0.2,0.2,83*,81*
CS(=O)(=O)N(CC(=O)NC1CCCCC1)Cc1ccc(Cl)cc1,0.8,1.2,23,-17
O=C(c1cccs1)N1CCOCC1,1.1,1,-5,2
CCOC(=O)C1CCCc2c1[nH]c1c(C(=O)O)cccc21 (stereo not given),0.9,1,10,2
Cc1cccc(C)c1NC(=O)CSc1nnc(NC(=O)CN2CCOCC2)s1,0.8,1,20,1
COCCn1c(SCC(=O)c2ccc3c(c2)OCCO3)nnc1-c1ccoc1C,0.8,0.6,22,45
CCn1c(=O)cc(SCC(=O)N2CCN(C)CC2)c2ccccc21,1.1,1.6,-8,-61
CCCCNC(=O)c1onc(CSc2ccccc2C)c1C(=O)O,1,0.4,0,59*
SMILES,CYP2C19 act,CYP2C9 act,CYP2C19 inhib,CYP2C9 inhib
COc1cc(S(=O)(=O)N2CCN=C2c2ccccc2)ccc1F,0.3,1.1,74*,-10
O=C(CSc1ccc2nnc(-c3ccccn3)n2n1)NCC1CCCO1 (stereo not given),0.8,0.6,16,40
c1ccc(-c2nnc3ccc(N4CCCC4)nn23)cc1,0.9,1,10,3
CCc1ccc(NC(=O)N(CCN(C)C)C(C)c2cccnc2)cc1 (stereo not given),0.8,0.8,16,15
Cc1cc(F)ccc1S(=O)(=O)Nc1ccccc1C(=O)Nc1ncn[nH]1,0.1,0.6,94*,40
O=C(CCCn1c(=S)[nH]c2cc3c(cc2c1=O)OCO3)NC1CC1,1,0.7,-3,29
O=C(Cc1cn2ccsc2n1)Nc1cccc2cnccc12,0.9,0.8,12,17
OC(CNc1ccccc1)COc1ccc(OCC(O)CNc2ccccc2)cc1 (stereo not given),0.9,0.3,13,67*
NC(=O)c1ccc(-n2nnnc2SCc2ccc(F)cc2)cc1,0.3,0.8,75*,20
Cc1ccc(OCCNS(=O)(=O)c2cccs2)cc1,0,0.2,100*,85*
CCOC(=O)N1CCN(C(=S)Nc2cc(OC)c(OC)cc2C(=O)OC)CC1,0,1,98*,2
O=C(Nc1ccc2c(c1)OCO2)C1COc2ccccc2O1 (stereo not given),0.3,0.9,70*,7
CCOC(=O)c1cnn(-c2ccccc2)c1-n1cccc1C(=O)C(=O)Nc1ccccc1,0.5,0.3,46,72*
CC(C)(C)C(=O)C(Cc1ccccc1)n1cncn1 (stereo not given),0.7,0.4,31,56*
Cc1sc2c(c1C)C(=O)NC(c1cccc(O)c1)N2 (stereo not given),1,0.9,-2,6
Cc1cccc(CSc2cccc3cccnc23)c1,0.5,1.4,46,-39
Cc1ccc(NS(=O)(=O)c2cccc(C(=O)OCC(=O)NCc3ccco3)c2)cc1,0.4,0.1,59*,86*
COc1ccccc1N1CCN(/N=C/C=C\c2ccco2)CC1,0.8,1,18,1
Cc1ccc(-n2c(C)cc(C)c(C#N)c2=O)cc1,0.8,0.8,16,19
O=C(NCc1ccco1)c1ccccc1NS(=O)(=O)c1ccc(Cl)s1,1.2,0,-17,97*
CCn1nnnc1SCC(=O)NCc1ccco1,1.1,1.2,-13,-15
COc1ccccc1N1CCN(C(=O)c2cnn3cccnc23)CC1,0.9,1.1,9,-7
CCCn1c(SCc2ccon2)nc2ccccc2c1=O,0.1,0.2,85*,83*
CC1(C)CC(=O)c2c(-c3cccnc3)n[nH]c2C1,0.9,1.1,13,-6
CCN(CC)C(=O)CSc1nnc(-c2cc3ccccc3cc2O)n1CC,1.1,1,-9,-4
SMILES,CYP2C19 act,CYP2C9 act,CYP2C19 inhib,CYP2C9 inhib
Cc1cccc(C)c1N(CC(=O)Nc1cccc(N(C)S(C)(=O)=O)c1)S(C)(=O)=O,0.6,0.4,35,58*
O=C(NNC(=O)C1CCN(Cc2ccccc2)CC1)c1cccc(Cl)c1,0.9,0.8,11,17
Cc1cc(C)n(-c2nc3ccccc3nc2N2CCCCCC2)n1,0.2,0.8,75*,16
CCc1ccc(C(=O)CSc2nc3ccccc3c(=O)[nH]2)cc1,0.7,0.6,26,40
Cc1ccc(Cn2c3ccccc3c3cn[nH]c(=O)c32)cc1,1,0.8,-1,18
O=C(Cc1cccs1)Nc1ccc(S(=O)(=O)Nc2ncccn2)cc1,1.2,1.2,-19,-17
